{"source": "PubChem BioAssay AID624354", "about": "(Sanford-Burnham Center for Chemical Genomics, 2012)", "note": "Among all 360,000 compounds or so, about 3,800 (1.1%) were called active. Many of the other results were omitted from the sample, so actives are more common in it than they were. Values without a mark were called inactive.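 How the source made its calls: active means compounds causing at least 50% loss of cell viability in the single-dose screen, relative to plate controls; inactive means the rest.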"}
{"test": "viability loss with TRAIL in NB7+C8 cells, primary screen, TRAIL sensitizer project, cell-based, ATPlite luminescence (AID 624354)", "conditions": "at 10 µM, hits give high values"}
{"smiles": "COc1ccc(-n2nnnc2SCC(=O)NCc2cccs2)cc1", "inhibition (viability loss, TRAIL sensitization)": "1.36%"}
{"smiles": "COc1ccc(CC(N)c2csc(NC(=O)Nc3ccc(C(C)C)cc3)n2)cc1", "note": "(stereo not drawn)", "inhibition (viability loss, TRAIL sensitization)": "92.1% (active)"}
{"smiles": "CCN(CC)c1ccc(/C=N/Nc2nc(C)cc(C)n2)c(O)c1", "inhibition (viability loss, TRAIL sensitization)": "51.5% (active)"}
{"smiles": "COC(=O)C[C@@H]1C=C[C@@H](NC(=O)c2cccnc2)[C@@H](CO)O1", "inhibition (viability loss, TRAIL sensitization)": "-8.25%"}
{"smiles": "CC(=O)Nc1ccc2nc(NC(=O)CS(=O)(=O)c3ccc(F)cc3)sc2c1", "inhibition (viability loss, TRAIL sensitization)": "-11.1%"}
{"smiles": "O=C(COC(=O)c1c(Cl)cccc1Cl)Nc1cccc(S(=O)(=O)NC2=NCCCCC2)c1", "inhibition (viability loss, TRAIL sensitization)": "-2%"}
{"smiles": "Cc1nc2ccccc2c(C)c1C(=O)c1ccc(F)cc1", "inhibition (viability loss, TRAIL sensitization)": "2.13%"}
{"smiles": "NC(N)=N/N=C/c1ccc(OCc2ccc(Cl)cc2Cl)cc1", "inhibition (viability loss, TRAIL sensitization)": "50.1% (active)"}
{"smiles": "O=C(/C=C/c1ccc([N+](=O)[O-])o1)NNC(=O)c1ccc(F)cc1", "inhibition (viability loss, TRAIL sensitization)": "32.1%"}
{"smiles": "Cn1c(CC(=O)NNC(=O)c2ccccc2F)nc2ccccc21", "inhibition (viability loss, TRAIL sensitization)": "11.4%"}
{"smiles": "O=C(CP(=O)(c1ccccc1)c1ccccc1)N1CCOCC1", "inhibition (viability loss, TRAIL sensitization)": "-4.37%"}
{"smiles": "COc1ccc2nc(-c3ccccn3)ccc2c1", "inhibition (viability loss, TRAIL sensitization)": "80.3% (active)"}
{"smiles": "O=C(COC(=O)c1ccc(O)cc1O)c1ccc2c(c1)OCCO2", "inhibition (viability loss, TRAIL sensitization)": "0.773%"}
{"smiles": "C=CCN(C(=O)Nc1ccc2c(c1)nc(C)n2C)c1ccccc1", "inhibition (viability loss, TRAIL sensitization)": "14.6%"}
{"smiles": "CC1C(=O)N(Cc2ccccc2)c2ccccc2N1C(=O)c1ccccc1", "note": "(stereo not drawn)", "inhibition (viability loss, TRAIL sensitization)": "-0.863%"}
{"smiles": "COc1ccc(N(C)S(=O)(=O)c2cccc3nsnc23)cc1", "inhibition (viability loss, TRAIL sensitization)": "-0.348%"}
{"smiles": "CC(C)Oc1ccc(/C=C(\\NC(=O)/C=C/c2ccco2)C(=O)NCCc2nc3ccccc3[nH]2)cc1", "inhibition (viability loss, TRAIL sensitization)": "-11.3%"}
{"smiles": "COc1ccc(CC(N)c2csc(NC(=O)Cc3ccccc3)n2)cc1", "note": "(stereo not drawn)", "inhibition (viability loss, TRAIL sensitization)": "-6.08%"}
{"smiles": "O=c1oc(-c2ccccc2NS(=O)(=O)c2ccc(Cl)cc2)nc2ccccc12", "inhibition (viability loss, TRAIL sensitization)": "6.47%"}
{"smiles": "CCN1CCC2(CCN(Cc3cn[nH]c3-c3ccc(OC)c(F)c3)C2)C1", "note": "(stereo not drawn)", "inhibition (viability loss, TRAIL sensitization)": "-3.56%"}
{"smiles": "O=C(CN1C(=O)c2cccnc2Oc2ccc(Cl)cc21)Nc1ccc(F)cc1", "inhibition (viability loss, TRAIL sensitization)": "4.45%"}
{"smiles": "CCOc1ccc(N/C=C/C(=O)c2ccccc2)cc1", "inhibition (viability loss, TRAIL sensitization)": "66.6% (active)"}
{"smiles": "Cc1cccc(NC(=O)c2nc(S(=O)(=O)Cc3ccccc3)ncc2Cl)c1", "inhibition (viability loss, TRAIL sensitization)": "86.5% (active)"}
{"smiles": "COc1cc(C(=O)N2CCOC23CCN(Cc2ccccc2)CC3)cc(OC)c1OC", "inhibition (viability loss, TRAIL sensitization)": "-0.803%"}
{"smiles": "CCOC(=O)c1[nH]c(C)c(C(=O)OCC(=O)N2c3ccccc3CC2C)c1C", "note": "(stereo not drawn)", "inhibition (viability loss, TRAIL sensitization)": "6.75%"}
{"smiles": "COc1cccc(-c2ccc(SCC(=O)N3CCN(c4ccccc4)CC3)nn2)c1", "inhibition (viability loss, TRAIL sensitization)": "6.26%"}
{"smiles": "CC(=O)Nc1cccc(C(=O)OCN2C(=O)c3ccccc3C2=O)c1", "inhibition (viability loss, TRAIL sensitization)": "-5.54%"}
{"smiles": "Cc1nc(C(F)(F)F)ccc1C(=O)N1CCC1(C)C(=O)NS(=O)(=O)c1ccccc1", "note": "(stereo not drawn)", "inhibition (viability loss, TRAIL sensitization)": "-0.681%"}
{"smiles": "COc1ccc(C(N)c2csc(NC(=O)Nc3cccc(C(F)(F)F)c3)n2)cc1", "note": "(stereo not drawn)", "inhibition (viability loss, TRAIL sensitization)": "25.4%"}
{"smiles": "CN(C)c1nc(N)nc(CSc2nnnn2-c2cccc3ccccc23)n1", "inhibition (viability loss, TRAIL sensitization)": "40.6%"}
{"smiles": "COC(=O)c1cc(S(=O)(=O)N2CCN(c3cc(C)ccc3C)CC2)c[nH]1", "inhibition (viability loss, TRAIL sensitization)": "-3.18%"}
{"smiles": "Cc1ccc(CN2CCN(Cc3cccc(C)n3)CC2CCO)cc1", "note": "(stereo not drawn)", "inhibition (viability loss, TRAIL sensitization)": "0.251%"}
{"smiles": "COc1ccc(NC(=O)C2(C)Cc3c(-c4cccc(NC(C)=O)c4)ccnc3O2)cc1OC", "note": "(stereo not drawn)", "inhibition (viability loss, TRAIL sensitization)": "4.61%"}
{"smiles": "C=CCn1c(C)cc(C(=O)CN2C(=O)c3ccccc3C2=O)c1C", "inhibition (viability loss, TRAIL sensitization)": "52% (active)"}
{"smiles": "O=C(NCC(O)c1nc2ccccc2[nH]1)c1ccc(Br)cc1", "note": "(stereo not drawn)", "inhibition (viability loss, TRAIL sensitization)": "-0.934%"}
{"smiles": "Cn1c(SCC(=O)Nc2ccc(Br)cc2F)nnc1-c1ccco1", "inhibition (viability loss, TRAIL sensitization)": "-0.204%"}
{"smiles": "O=c1c2cc(-c3ccccc3)sc2nc2n1N=C(c1cccs1)CS2", "inhibition (viability loss, TRAIL sensitization)": "56.6% (active)"}
{"smiles": "CSc1cc(C)[nH]c(=O)n1", "inhibition (viability loss, TRAIL sensitization)": "-4.86%"}
{"smiles": "CC1C(C)N(C(=O)CCl)c2ccccc2N1C(=O)CCl", "note": "(stereo not drawn)", "inhibition (viability loss, TRAIL sensitization)": "88.6% (active)"}
{"smiles": "Nc1c(-c2cccc(Cl)c2)cnn1-c1cccc([N+](=O)[O-])c1", "inhibition (viability loss, TRAIL sensitization)": "-1.5%"}
{"smiles": "CCCc1cc(C(=O)Nc2ccc(Cl)cn2)cs1", "inhibition (viability loss, TRAIL sensitization)": "48.6%"}
{"smiles": "CCOC(=O)C1CCCN(C(=O)c2sc3nc(C)nc(N4CCOCC4)c3c2C)C1", "note": "(stereo not drawn)", "inhibition (viability loss, TRAIL sensitization)": "15.8%"}
{"smiles": "Cc1ccccc1S(=O)(=O)N1[C@@H](c2cccc(Cl)c2)C(C(=O)O)=CC[C@H]1c1ccc(Cl)cc1", "inhibition (viability loss, TRAIL sensitization)": "15.5%"}
{"smiles": "O=C(C(Cc1ccccc1)n1cccc1)N1CCN(C2CCCCC2)CC1", "note": "(stereo not drawn)", "inhibition (viability loss, TRAIL sensitization)": "1.84%"}
{"smiles": "COC(=O)Cc1ccc(OC2(C)CCN(Cc3ccc4c(c3)OCCO4)C2)cc1", "note": "(stereo not drawn)", "inhibition (viability loss, TRAIL sensitization)": "-7.8%"}
{"smiles": "O=C(NNS(=O)(=O)c1ccc([N+](=O)[O-])cc1)C1CCCCC1", "inhibition (viability loss, TRAIL sensitization)": "-2.99%"}
{"smiles": "CCC1(C)Cc2c(sc3nnn(CC(=O)Nc4ccc(Cl)cc4)c(=O)c23)CO1", "note": "(stereo not drawn)", "inhibition (viability loss, TRAIL sensitization)": "-1.52%"}
{"smiles": "CN(C)CCCN(C(=O)c1ccc(S(=O)(=O)N2CCCc3ccccc32)cc1)c1nc2ccc(F)cc2s1", "inhibition (viability loss, TRAIL sensitization)": "49.7% (active)"}
{"smiles": "COC(=O)N(NC(=O)C(O)(C(C)C)C(C)C)c1ccccc1", "inhibition (viability loss, TRAIL sensitization)": "21.8%"}
{"smiles": "O=C(Nc1cccc(C(F)(F)F)c1)c1ccc(N2CCNCC2)c([N+](=O)[O-])c1", "inhibition (viability loss, TRAIL sensitization)": "35.7%"}
{"smiles": "Cc1ccc(NC(=O)CCC(=O)N2CCC(c3ccccc3)=N2)cc1S(=O)(=O)N1CCCCC1", "inhibition (viability loss, TRAIL sensitization)": "18.8%"}
{"smiles": "COc1cc(SC)ccc1C(=O)Nc1nc(C)cs1", "inhibition (viability loss, TRAIL sensitization)": "92.9% (active)"}
{"smiles": "CC(C)C[C@H]1CNC(=S)N1C[C@H]1CCCN1C[C@H](Cc1ccc(O)cc1)N1C[C@H](Cc2ccc(O)cc2)N(CC2CCCCC2)C1=S", "inhibition (viability loss, TRAIL sensitization)": "9.11%"}
{"smiles": "COc1cc(NC(=O)c2ccccc2)c(OC)cc1NC(=O)Cc1ccccc1", "inhibition (viability loss, TRAIL sensitization)": "-3.72%"}
{"smiles": "CN(c1ccc2nc3ccccc3c(=O)n2n1)C1CCCCC1", "inhibition (viability loss, TRAIL sensitization)": "91.9% (active)"}
{"smiles": "COc1ccc(CCNC(=O)CN(c2ccccc2)S(C)(=O)=O)cc1OC", "inhibition (viability loss, TRAIL sensitization)": "-3.49%"}
{"smiles": "Cc1ccc(NC(=O)CSCC(=O)N2CCOCC2)cc1", "inhibition (viability loss, TRAIL sensitization)": "-10.5%"}
{"smiles": "CC(O)c1nc2c(c(=O)n(C)c(=O)n2C)n1C", "note": "(stereo not drawn)", "inhibition (viability loss, TRAIL sensitization)": "-4.64%"}
{"smiles": "O=C(Nc1ccc(OC(F)(F)F)cc1)c1ccc2c(c1)no[n+]2[O-]", "inhibition (viability loss, TRAIL sensitization)": "86.8% (active)"}
{"smiles": "Cc1ccc(NC(=O)CCOc2ccccc2)cc1S(=O)(=O)Nc1ccccc1Cl", "inhibition (viability loss, TRAIL sensitization)": "5.58%"}
{"smiles": "COc1ccc2c(c1)CCCO[C@]21O[C@H](CCO)C[C@H](O)[C@H]1O", "inhibition (viability loss, TRAIL sensitization)": "2.33%"}
{"smiles": "COc1ccc(C(CCN(Cc2ccc(OC)c(OC)c2)C(=O)CCl)c2ccccc2)cc1", "note": "(stereo not drawn)", "inhibition (viability loss, TRAIL sensitization)": "97.3% (active)"}
{"smiles": "Cn1cncc1C#Cc1c(-c2ccsc2)sc2ccccc12", "inhibition (viability loss, TRAIL sensitization)": "0.155%"}
